The values that follow come from PubChem BioAssay (NCI).

Assay [1] in a line: NCI Yeast Anticancer Drug Screen. Data for the rad50 strain (AID 155).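 Also: 0% = growth of vehicle-only cultures of the same strain.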 Particulars: S. cerevisiae rad50 strain growth inhibition; at 50.0 µM; hits give high values. In short, it runs like this:
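Yeast carrying a defined DNA repair defect were exposed to test compounds, and growth was compared with vehicle-treated controls to give percent inhibition.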

Assay [2] can be described thus: NCI Yeast Anticancer Drug Screen. Data for the mec2-1 strain (AID 157). Particulars: S. cerevisiae mec2-1 strain, at 50.0 µM, hits give high values. In short, it runs like this:
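Mutant yeast (mec2-1) grown with compound; growth inhibition relative to vehicle control reported.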

A short description of assay [3]: NCI Yeast Anticancer Drug Screen. Data for the sgs1 mgt1 strain (AID 161).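 Also: 0% = growth of cultures given vehicle only.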 The conditions noted are these: S. cerevisiae sgs1 mgt1 strain, at 50.0 µM, hits give high values. In short, it runs like this:
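Percent growth inhibition was derived by comparing compound-exposed mutant yeast with vehicle-exposed cultures. The strain carries alterations in DNA damage repair.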

Assay [4] is described as follows: NCI Yeast Anticancer Drug Screen. Data for the cln2 rad14 strain (AID 165).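 Also: 0% = growth equal to vehicle treated cultures.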 Particulars: S. cerevisiae cln2 rad14 strain, at 50.0 µM, hits give high values. In short, it runs like this:
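Readout is yeast growth inhibition versus vehicle-treated controls, using a strain with cln2 and rad14 alterations exposed to compound.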

Assay [5] can be described thus: NCI Yeast Anticancer Drug Screen. Data for the bub3 strain (AID 167). Particulars: S. cerevisiae bub3 mutant strain, at 50.0 µM, hits give high values. In short, it runs like this: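 Compounds were applied to a genetically altered yeast strain carrying a cell-cycle control defect. Growth inhibition was scored against vehicle-treated controls.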
Assay [6] in a line: NCI Yeast Anticancer Drug Screen. Data for the mlh1 rad18 strain (AID 175). The conditions noted are these: S. cerevisiae mlh1 rad18 strain growth inhibition; at 50.0 µM; hits give high values. In short, it runs like this: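 Genetically defined yeast (DNA repair-deficient) exposed to compounds; growth inhibition determined relative to vehicle.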

This is part of a sample that, as a whole, favours compounds with a hit. Of some 79,000 tested, about 15% had one in any assay. Unmarked numbers belong to inactive results. Activity calls are given as the source filed them. Rule as the data show it: active = growth inhibition above about 70%; inactive = the rest.

On to `O=S(=O)(CS(=O)(=O)c1ccc(Br)cc1)c1ccc(Br)cc1`, for which the growth inhibition in assay [1] was 1.4%; in assay [2] it was 33.1%; in assay [3], -14.6%; in assay [4], 20.8%; in assay [5], 4.6%; in assay [6] it was 12%.

For the compound `O=C(O)c1ccccc1CC(Cc1ccc2c(c1)CCC2)C(=O)O` (stereo not given), the growth inhibition in assay [1] is -7.55%; in assay [2], -2.25%; in assay [3], -37%; in assay [4], -5.15%; in assay [5], -17.6%; in assay [6], -6%.

Regarding `O=c1[nH]c2cc(Cl)ccc2nc1/C=C(\O)c1cccc2ccccc12`, the growth inhibition in assay [1] is 40.9%; in assay [2], 15.2%; in assay [3], 28.6%; in assay [4], 17%; in assay [5] it was 15.1%; in assay [6], 35%.

Take `CCCCCCCCCCCCCCCC/C=C\CCCCCCCCCCCCCCCCC`: the growth inhibition was -7.8% in assay [1]; -18.1% in assay [2]; -0.85% in assay [3]; 17.3% in assay [4]; 2.25% in assay [5]; -13.1% in assay [6].

As for `Cc1cc(N(CCC#N)CCC#N)ccc1/C=C1\N=C(c2cc([N+](=O)[O-])ccc2Cl)N(c2cccc(Cl)c2)C1=O`, the growth inhibition is -19.4% in assay [1]; -20.2% in assay [2]; -23.9% in assay [3]; -7.6% in assay [4]; -6.05% in assay [5]; -29.2% in assay [6].

Turning to `Clc1ccc2c(c1)[nH]c1c2nc2sccn21`, the growth inhibition in assay [1] is -7.25%; in assay [2], -14.7%; in assay [3], -0.3%; in assay [4], 1.15%; in assay [5], -12.9%; in assay [6] it was -10.1%.

For `CCCCCCCCOc1ccc(C=Nc2ccc(C)cc2)cc1`, the growth inhibition in assay [1] is -2.05%; in assay [2], 19.3%; in assay [3] it was 0.45%; in assay [4], -9.8%; in assay [5] it was 16.9%; in assay [6], 13%.

Consider `O=[N+]([O-])c1ccc2nc[nH]c2c1`, for which the growth inhibition in assay [1] was 48.8%; in assay [2] it was 4.9%; in assay [3], -6.4%; in assay [4] it was 25.5%; in assay [5] it was -0.2%; in assay [6], 43.1%.

Regarding `CNc1nc(Cl)nc2c1nc(SC)n2-c1ccccc1`, the growth inhibition in assay [1] was 7.15%; in assay [2], -17.8%; in assay [3], 4.2%; in assay [4] it was -13.2%; in assay [5], 18.2%; in assay [6], 17.4%.

Take `O=C=Nc1ccccc1[N+](=O)[O-]`: the growth inhibition in assay [1] was -4.25%; in assay [2], -28%; in assay [3], -15.8%; in assay [4], -65.5%; in assay [5], -0.55%; in assay [6], -9.2%.

Regarding `Cc1sc2nc(N(C)C)oc(=O)c2c1C`, the growth inhibition in assay [1] is 28.8%; in assay [2], 51%; in assay [3], 33.6%; in assay [4] it was 1.5%; in assay [5], 64.4%; in assay [6] it was 50.5%.

`Cn1cc(/C=C/C(=O)c2ccccc2[N+](=O)[O-])c2ccccc21`: the growth inhibition was 7.8% in assay [1]; 12.9% in assay [2]; 2.6% in assay [3]; 18.1% in assay [4]; 0.6% in assay [5]; 2.85% in assay [6].

For `S=C(Nc1ccccc1)NC1SNC(=Nc2ccccc2)N1c1ccccc1` (stereo not given), the growth inhibition in assay [1] is 98.2% (active); in assay [2], 99.4% (active); in assay [3], 98.8% (active); in assay [4], 99.3% (active); in assay [5], 99.3% (active); in assay [6], 99% (active).

`C=C(C(N)=O)c1ccc([N+](=O)[O-])o1`: the growth inhibition in assay [1] was 52.4%; in assay [2] it was 44.7%; in assay [3], 62.4%; in assay [4], 30%; in assay [5], 19.8%; in assay [6], 90% (active).

In the case of `Nc1ccnc2cc(Cl)ccc12`, the growth inhibition in assay [1] is 17.4%; in assay [2] it was 4.45%; in assay [3], 3.3%; in assay [4], 2.6%; in assay [5], -4.05%; in assay [6] it was 26.6%.

On to `CCOC(=O)C1CCC/C1=N/Nc1ccc([N+](=O)[O-])cc1[N+](=O)[O-]` (stereo not given), for which the growth inhibition was -1% in assay [1]; 10.6% in assay [2]; 3.25% in assay [3]; -21.9% in assay [4]; -5.3% in assay [5]; -4.75% in assay [6].

`C=CCOCC(CCl)OC(=O)C(C)C` (stereo not given): the growth inhibition was -4.95% in assay [1]; -11.8% in assay [2]; -13.3% in assay [3]; -9.9% in assay [4]; 0.7% in assay [5]; -20.2% in assay [6].

Turning to `O=C(/C=C\c1ccc(Cl)cc1)c1ccccc1`, the growth inhibition is -23.1% in assay [1]; -34.5% in assay [2]; 15.3% in assay [3]; -6.4% in assay [4]; 12.7% in assay [5]; 2.05% in assay [6].

In the case of `Cc1[nH]n(-c2ccccc2)c(=S)c1C(=O)c1ccccc1`, the growth inhibition in assay [1] is -11.7%; in assay [2] it was 1.05%; in assay [3] it was 2.55%; in assay [4] it was 1.7%; in assay [5], 2.25%; in assay [6], 0.45%.

For `O=C1CCSC(=S)N1c1ccccc1`, the growth inhibition in assay [1] was 38.2%; in assay [2], 4.8%; in assay [3] it was 23.8%; in assay [4], -32.2%; in assay [5], -5.4%; in assay [6] it was 27.1%.
